Our source for the inhibition values is PubChem BioAssay AID1903 (Southern Research Specialized Biocontainment Screening …, 2009).

Hit rate of the full screen: of about 310,000 compounds, about 1,200 (0.39%) were called active. Only a sample is shown. Entries with a potency or affinity are not part of this list. A number with no mark means an inactive call. The rule behind the calls is not given here.

Large T antigen (Simian virus 40), sequence (P03070 whole entry, looked up): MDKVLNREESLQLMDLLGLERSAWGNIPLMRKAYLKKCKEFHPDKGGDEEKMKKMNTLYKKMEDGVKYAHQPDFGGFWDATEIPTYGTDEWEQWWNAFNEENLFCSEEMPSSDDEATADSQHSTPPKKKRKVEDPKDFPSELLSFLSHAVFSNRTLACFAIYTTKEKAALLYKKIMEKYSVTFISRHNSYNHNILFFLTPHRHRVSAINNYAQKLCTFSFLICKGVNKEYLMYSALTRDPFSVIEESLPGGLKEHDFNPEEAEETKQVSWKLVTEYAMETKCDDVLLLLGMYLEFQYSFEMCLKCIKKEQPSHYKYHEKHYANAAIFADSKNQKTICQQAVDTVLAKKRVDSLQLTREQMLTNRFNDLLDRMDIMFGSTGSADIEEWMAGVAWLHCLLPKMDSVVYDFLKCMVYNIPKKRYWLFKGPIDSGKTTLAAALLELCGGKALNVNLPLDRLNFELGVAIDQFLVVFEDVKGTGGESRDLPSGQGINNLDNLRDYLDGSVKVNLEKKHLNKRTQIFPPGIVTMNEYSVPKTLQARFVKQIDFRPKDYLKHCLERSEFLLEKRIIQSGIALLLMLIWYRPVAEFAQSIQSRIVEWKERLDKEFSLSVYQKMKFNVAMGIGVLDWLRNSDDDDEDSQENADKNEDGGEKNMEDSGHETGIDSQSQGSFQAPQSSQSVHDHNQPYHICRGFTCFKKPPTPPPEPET

The assay concerns the target Large T antigen (Simian virus 40) (UniProt P03070). Put plainly: TAg ATPase/helicase activity blockers – biochemical (AID 1903). As to conditions: SV40 large T antigen ATPase/helicase inhibition assay; at 20 µM; stronger effect = higher value.
In the case of `COc1ccc(C(=O)Nc2ccc(C)cc2C(=O)c2ccccc2)c(OC)c1`, the inhibition (in general, the change of the read-out against control, counted positive when it falls) is 5.96%.
Consider `Cc1ccccc1CNC(=O)c1ccccc1N`, for which the inhibition is 14.8%.
For the molecule `CCn1cc(/C=C/C(=O)Nc2ccn(Cc3c(F)c(F)c(F)c(F)c3F)n2)cn1`, the inhibition is -8.72%.
Under `NC(=O)c1ccc(NC(=O)CSc2cn(CC(=O)N3CCOCC3)c3ccccc23)cc1` stands 2.11%.
The figure for `COc1ccc(Nc2ccc(Cl)nn2)cc1` is 17.6%; for `C/C(=N\Nc1ncc(Br)cn1)c1cccc([N+](=O)[O-])c1` it is 10.7%.
On to `Cc1ccc(/C=C2/C(=N)N3N=C(CC(=O)N4CCCC4)SC3=NC2=O)o1`, for which the inhibition is -4.18%.
On to `N=C1/C(=C\c2ccc(Br)o2)C(=O)N=C2SC(CC(=O)N3CCOCC3)=NN12`, for which the inhibition was 36.3%.
On to `Cc1cccc(C(=O)NNC(=O)CCn2nnc3ccccc32)c1`, for which the inhibition is 1.08%.
In the case of `COCc1cc(C)nc(SCC(=O)Oc2ccc(Cl)cc2)c1C#N`, the inhibition is 16%.
For `COCc1cc(C)nc(SCC(=O)Oc2ccccc2)c1C#N`, the inhibition is 15.3%.
The figure for `Cc1cc(C(F)(F)F)nn1Cc1n[nH]c(=S)n1-c1ccc(F)cc1` is 15.9%; for `CS(=O)(=O)c1ccc(Cl)c(NC(=O)C2CCCN(C(=O)c3ccc(Cl)cc3)C2)c1` (centres undefined) it is 6.85%; for `COc1ccc(C(=O)NC(C(=O)NCC(=O)Nc2c(C)cccc2C)C(C)C)cc1` (centres undefined) it is 3.58%.
As to `Cc1nn(CC(=O)N2CCOCC2)c(=O)c2nn(-c3ccccc3)c(C)c12`, the inhibition is 1.18%.
With `COc1cc(O)c(C(CCN2CCN(c3ccccc3)CC2)c2ccc3c(c2)OCO3)c(OC)c1` (centres undefined), the inhibition was 7.18%.
In the case of `CC(=O)Oc1cc2oc(=O)cc(C)c2cc1Cl`, the inhibition was 14.8%.
Under `CC(=O)Oc1ccc2c(C)cc(=O)oc2c1` stands 17%; under `CC(C)N(C(=S)Nc1cccnc1)c1ccccc1`, 12.6%; under `CN(C(=S)Nc1ccc(Oc2ccccc2)cc1)c1ccc(O)cc1`, 21.8%.
`CC(C)(C)c1ccc(/C=N/NC(=S)Nc2cccnc2)cc1`: the inhibition is 9.92%.
Turning to `COc1ccc(O)c(/C=N/NC(=S)Nc2cccnc2)c1`, the inhibition was 25.1%.
Turning to `Fc1ccc(/C=N/NC(=S)Nc2cccnc2)cc1`, the inhibition was 7.01%.
Under `Fc1cccc(F)c1/C=N/NC(=S)Nc1cccnc1` stands 24.5%; under `NC(=O)c1ccc(NC(=O)CCCNC(=O)c2ccc(Cl)cc2)cc1`, 8.64%; under `CCc1ccc(C2=NNC(=Nc3cccc(S(=O)(=O)N(C)C)c3)SC2)cc1`, 4.35%.
As to `CCC(C)N(C(=O)c1csnn1)C(C(=O)NC1CCCC1)c1c(F)cccc1Cl` (centres undefined), the inhibition is 7.33%.
Under `CCN(CC)CCNC(=O)c1ccc(NC(=O)c2ccc(C(=O)c3ccccc3)cc2)cc1` stands 37.6%; under `Cc1ccc(S(=O)(=O)N2CCOC2CNC(=O)C(=O)NCCc2c[nH]c3ccccc23)cc1` (centres undefined), -3.07%.
As to `O=C(NCCc1c[nH]c2ccccc12)C(=O)NCC1OCCCN1S(=O)(=O)c1ccccc1` (centres undefined), the inhibition is 16.5%.
Turning to `COc1ccc(O)c(C(=O)c2cnc3c(c2)c(=O)[nH]c(=O)n3C)c1`, the inhibition is 3.44%.
For `Fc1ccc(/C=N\Nc2cccc(F)c2)cc1`, the inhibition is 8.31%.
For the molecule `Cc1ccc(N(C(=O)Cc2c[nH]c3ccccc23)C(C(=O)NC2CCCCC2)c2ccco2)cc1` (centres undefined), the inhibition was -1.52%.
The figure for `CN(C)CCCOc1ccc2c(c1)Sc1ccccc1CC2=O` is -4.85%; for `O=C1c2c(O)cc(O)cc2O[C@H](c2ccc(O)c(O)c2)[C@@H]1O` it is 5.87%; for `O=C1c2c(O)cc(O)cc2O[C@H](c2ccc(O)c(O)c2)[C@H]1O` it is 7.35%.
Regarding `Oc1cc(O)c2c(c1)O[C@H](c1ccc(O)c(O)c1)[C@H](O)C2`, the inhibition is 37.1%.
As for `O=C(O[C@@H]1Cc2c(O)cc(O)cc2O[C@@H]1c1cc(O)c(O)c(O)c1)c1cc(O)c(O)c(O)c1`, the inhibition is -0.22%.
For `COc1cc(C(=S)N2CCOCC2)cc(OC)c1OS(=O)(=O)c1ccc(C)cc1`, the inhibition was 3.46%.
Under `Cc1csc(Sc2ccc([N+](=O)[O-])cc2C(=O)OCC(=O)NC2CCCC(C)C2C)n1` (centres undefined) stands 16.8%; under `CC(C)C(=O)NNC(=O)c1csc(CS(=O)(=O)c2ccc(Cl)cc2)n1`, 9.42%.
Take `Cc1cnc(C(=O)NC2CCSc3ccccc32)cn1` (centres undefined): the inhibition is 9.84%.
For the molecule `CC(C)[C@@H]1CC[C@@H](C)c2c(-c3ccccc3)n[nH]c21`, the inhibition is -1.85%.
As for `CN1CCc2cc3c(c4c2[C@H]1[C@H](O)c1ccccc1-4)OCO3`, the inhibition is 14.8%.
For the molecule `COc1ccc2c(c1O)-c1ccccc1CCN(C)C2`, the inhibition is 20.8%.
Consider `CN1CCC(=C2c3ccccc3C(O)c3ccccc32)CC1` (centres undefined), for which the inhibition was 5.26%.
As for `CN1CCc2cccc3c2[C@@H]1Cc1ccc(O)c(O)c1-3`, the inhibition is 39.9%.
For `COc1cc2c(cc1OC)C(Cc1ccc(O)cc1)N(C)CC2` (centres undefined), the inhibition was 2.71%.
On to `COc1c(O)ccc2c1CN1CCc3cc4c(cc3C1C2)OCO4` (centres undefined), for which the inhibition was 58.7%.
For `CCC(C)NCCC(=O)Nc1ccc(Cl)c(S(=O)(=O)Nc2ccc(Cl)cc2)c1` (centres undefined), the inhibition was 7.37%.
Turning to `O=C(Nc1cccc(-c2nn[nH]n2)c1)c1ccc(Cl)s1`, the inhibition is 8.59%.
Turning to `Cc1cc(C(=O)Nc2cccc(C(=O)O)c2)c(C)o1`, the inhibition is 4.39%.
Consider `CC(C)(C)c1cc(N)n(-c2ccc(C(=O)O)cc2)n1`, for which the inhibition is 11.4%.
Take `CCC(=O)N/N=C(\C)CC(=O)Nc1ccc2ccccc2c1`: the inhibition is 11.7%.
Take `C/C(CC(=O)Nc1ccc(N(C)C)cc1)=N\NC(=O)c1ccc(F)cc1`: the inhibition is 29.8%.
`C/C(CC(=O)Nc1ccc(N(C)C)cc1)=N\NC(=O)c1ccc(C(C)(C)C)cc1`: the inhibition is 9.71%.
In the case of `C/C(CC(=O)Nc1ccc(N(C)C)cc1)=N\NC(=O)c1ccccn1`, the inhibition was 28.2%.
The figure for `C/C(CC(=O)Nc1ccccn1)=N\NC(=O)c1ccc2ccccc2c1` is -45.2%; for `COc1ccc(NC(=O)C/C(C)=N/NC(=O)c2cnccn2)cc1` it is -3.03%.
